# Assay results published in PubChem BioAssay AID588382 (National Center for Advancing Translational Sciences (NCATS), 2011).
# The campaign covered roughly 1,300 compounds. About 150 (12%) were called active. Roughly 30% stayed inconclusive and do not appear here. Calls come from the whole dose curve; as a rule, active = well fitted cell-killing curve with a large enough effect; inconclusive = small, poorly fitted or top-dose-only effect, or effect the other way; inactive = flat fitted curve, though single readings scatter. The list comes from a sample in which actives are over-represented; it also holds similar structures and randomly drawn compounds. A call without a number means that no potency is given here.
# Experiment: qHTS of small molecules that selectively kill Giardia lamblia: Hit Validation in HepG2 cytotox;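 note: compound exposure lasted overnight at 37 deg C; nearly all actives have a fitted effect of over 55% in size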
# Conditions: cell viability; Potency: HepG2 cytotoxicity; series mostly up to 38.3 µM
# Source text: Giardia lamblia is a human pathogen afflicting impoverished nations, and the most common cause of outbreaks of diarrhea in the United States. Giardia has been classified by the CDC as a category B bioterrorism organism. The favored anti giardiasis drugs in the US are metronidazole or tinidazole, compounds that have undesirable side effects. Moreover, increasing resistance to drug regimes and recurrence are a concern. It is thus clear that alternative drug treatments are needed.
# In a collaboration between the University of Maryland, College Park and the NIH Chemical Genomics Center, a bioluminescence Giardia viability assay based on the trophozoites' ATP content was developed. This assay is suitable for high throughput screening, and miniaturized the assay for compound screening in 1536-well plates. The goal of the project is to screen the Molecular Libraries Small Molecule Repository (MLSMR) for compounds that selectively kill Giardia trophozoites. This counterscreen looks at the toxicity of the compounds against the human HepG2 cell line.
# NIH Chemical Genomics Center [NCGC]
# NIH Molecular Libraries Probe Centers Network [MLPCN]
# Assay Submitter (PI): Osnat Herzberg, University of Maryland, College Park, MD.
# 4 uL of HepG2 cells ae dispensed into white 1536-well plates. They are incubated overnight at 37 deg C and then 23 nL of compounds are transferred to the wells with a pintool. Plates are incubated overnight at 37 deg C. 2 uL of ATPLite is added and the plates are incubated for 15 min at room temperature before they are read on the ViewLux for luminiescence.
# Potency is the fitted concentration of half-maximal effect.
row,Structure (SMILES),Potency
1,O=c1[nH]cnc2ccc([N+](=O)[O-])cc12,inactive
2,NC(=O)c1c(NC(=O)CCCn2cnc([N+](=O)[O-])n2)sc2c1CCCC2,inactive
3,Cc1cc(C(=O)COc2cccnc2[N+](=O)[O-])c(C)n1Cc1ccco1,inactive
4,O=[N+]([O-])c1ccc2nc(-c3ccc(OC(F)F)cc3)cn2c1,inactive
5,O=C(CCCn1cnc([N+](=O)[O-])n1)Nc1ccc(F)c(Cl)c1,inactive
6,O=C(N/N=C/c1ccc([N+](=O)[O-])s1)C(O)c1ccccc1 (stereo not drawn),13.1 µM (active)
7,O=C1N=C(N2CCCCC2)S/C1=C\c1ccc(Br)cc1,inactive
8,Cc1cnc([N+](=O)[O-])n1CCOC(=O)NC(=O)c1c(F)cccc1F,inactive
9,O=C(Nc1ccc(Cl)cn1)c1ccccc1[N+](=O)[O-],inactive
10,CCCn1c(NC(=O)c2ccc([N+](=O)[O-])o2)nc2ccccc21,inactive
11,O=C1c2cc(F)ccc2-n2c1nc1ccccc1c2=O,5.21 µM (active)
12,COc1ccc(S(=O)(=O)N2CCCCC2)cc1NC(=O)c1ccc([N+](=O)[O-])o1,3.29 µM (active)
13,O=C(Nc1nnc(C2=COCCO2)o1)c1cccc(F)c1,inactive
14,O=C(Nc1ccc(N2CCCCC2)cc1)c1ccc([N+](=O)[O-])o1,13.1 µM (active)
15,COC(=O)Nc1nc2ccc(Sc3ccccc3)cc2[nH]1,inactive
16,COC(=O)c1sc(NC(=O)COc2cccnc2[N+](=O)[O-])c(C(=O)OC)c1C,inactive
17,Cc1ccc(OCC(=O)c2cc(C)n(-c3ccccc3)c2C)c([N+](=O)[O-])n1,inactive
18,CCOC(=O)C1CCN(c2ccc([N+](=O)[O-])c(C(C)=O)c2)CC1,inactive
19,Cc1[nH]n(S(=O)(=O)Cc2ccccc2)c(=O)c1N=Nc1ccccc1Cl,inactive
20,O=C1NC(=S)S/C1=C\C=C\c1ccc([N+](=O)[O-])o1,3.29 µM (active)
21,O=C(NCc1ccco1)c1ccc([N+](=O)[O-])o1,inactive
22,Cc1ccc(C(C(=O)NCc2ccco2)N(C(=O)CNC(=O)c2cccs2)c2c(C)cccc2C)cc1 (stereo not drawn),inactive
23,COc1nn(C(C)C(=O)N2N=C(C(F)F)CC2(O)C(F)F)cc1[N+](=O)[O-] (stereo not drawn),inactive
24,O=C(Nc1ccc(Cc2ccncc2)cc1)c1ccc([N+](=O)[O-])o1,6.56 µM (active)
25,Cc1cccc(N=Nc2c(C)c(C#N)c(O)[nH]c2=O)c1,inactive
26,COc1ccc(C(=O)COC(=O)c2ccccc2NS(=O)(=O)c2ccc(O)c([N+](=O)[O-])c2)cc1,inactive
27,COC(=O)Nc1nc2ccc(SC(C)C)cc2[nH]1,inactive
28,O=C(CC12CC3CC(CC(C3)C1)C2)N/N=C/c1ccc([N+](=O)[O-])o1,16.5 µM (active)
